Assay outcomes from PubChem BioAssay.
Hits are enriched below; roughly 19% of the tested compounds scored in any of these assays.
IL-1B inflam inh = blocks inflammasome-driven IL-1 beta release. THP-1 LPS/ATP IL-1B secretion, AlphaLISA, 16 h; hits give low values. activity change, % at 57.5 µM. 360,000 tested, 4.7% active. AID 743279; in the data active = activity change below about -50%; inconclusive = mostly about -30% to -49%
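Secreted IL-1B measured by AlphaLISA bead assay after 16 h compound exposure of THP-1 cells; compounds (final up to 57.5 uM) added 1 h before LPS (250 ng/mL) and ATP (1.25 mM) stimulation; lower signal means less secretion.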
DT40 TDP1 CPT = growth inhibition of DT40 Tdp1-/-;hTDP1 cells with camptothecin (screen for TDP1 inhibitors); chicken DT40 Tdp1-/-;hTDP1 cells + 20 nM CPT, ATP luminescence, 48 h; Potency, µM (series often up to 46.2 µM), for inactives: at the highest dose activity change, negative = growth inhibition, usual class: inhibitors; 420,000 tested, 12% active; note: potency is the fitted concentration of half-maximal effect; nearly all actives have a fitted effect of over 55% in size
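Chicken DT40 Tdp1-/- cells stably complemented with human TDP1 were seeded at 400 cells/well in medium containing 20 nM camptothecin, exposed to pin-transferred compounds, and grown at 37 °C for at least 48 hr. Viability was read as ATP luminescence.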
HT1080NT lethal = kills 2HG-producing HT-1080-NT fibrosarcoma cells; HT-1080-NT fibrosarcoma viability, CellTiter-Glo ATP luminescence, 48 h; Potency, µM (highest dose often 46.1 µM), for the others: at the highest dose activity, negative = less viability, actives largely listed as cytotoxic; 360,000 tested, 1.6% active; AID 686970;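 note: NT is the 2HG producing partner of a matched IDH1 knockdown line; potency is the fitted concentration of half-maximal effect; 0% = DMSO-treated cells and -100% = media-only wells without cells; nearly all actives have a fitted effect of over 55% in size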
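Viability by CellTiter-Glo luminescence after 48 h compound exposure at 37C of HT-1080-NT cells (750/well, RPMI, 5% FBS). % activity scaled between DMSO wells and medium-only wells, then curve-fitted and categorized by curve class.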
TDP1 cell noCPT = qHTS for Inhibitors of human tyrosyl-DNA phosphodiesterase 1 (TDP1): qHTS in cells in absence of CPT | Potency, µM (highest dose often 46.2 µM), for the others: at the top dose activity change, negative = growth inhibition, hits mostly inhibitors | DT40 Tdp1-/- hTDP1 cells, no CPT, ATP luminescence, 48 h | 420,000 tested, 15% active; note: potency is the fitted concentration of half-maximal effect; nearly all actives have a fitted effect of over 55% in size
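Chicken DT40 Tdp1-/- cells complemented with human TDP1, screened without camptothecin (DMSO vehicle only), 400 cells/well. Compounds pin-transferred, cells incubated at 37 °C for at least 48 hr. Growth read as ATP-dependent luminescence (CellTiter-Glo, 30 min at RT).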
HT1080 IDH1KD tx = toxicity to HT-1080 IDH1 knockdown cells (counter line) | Potency, µM (top dose mostly 46.1 µM), without a hit: at the highest dose activity, negative = toxicity, usual class: cytotoxic | 360,000 tested, 2% active | AID 686971 | HT-1080 IDH1 knockdown viability, ATP luminescence, 48 h;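 note: potency is the fitted concentration of half-maximal effect; 0% = DMSO wells and -100% = cell-free medium wells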
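HT-1080-IDH1KD cells (IDH1 knocked down), 750/well in RPMI with 5% FBS, treated with compound 48 h at 37 degrees C. Viability by CellTiter-Glo luminescence, normalised to DMSO and no-cell wells; concentration-response curves classed.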
The depositor's hits bear a star; ? = inconclusive; / = no result given; ! = not active in a repeat; [ ] = remark or other dose. Unless noted, calls come from the whole dose curve; as a rule, active = well fitted curve in the direction sought with a large enough effect; inconclusive = small, poorly fitted or top-dose-only effect, or another doubt; inactive = no such curve, though single readings can be large; an effect the other way counts as inactive or inconclusive. Unless noted, % is set by controls: 0 for no effect and ±100 for the full control effect.

SMILES	IL-1B inflam inh	DT40 TDP1 CPT	HT1080NT lethal	TDP1 cell noCPT	HT1080 IDH1KD tx
Cc1ccc(S(=O)(=O)N2CCC(=O)N(CCOCc3ccc(Cl)cc3)CC2)cc1	-15.7	11.6µM*	-19.5%	16.4µM*	-2.1%
CC1CN=C(NS(=O)(=O)c2ccccc2)N1 (stereo not given)	-13.8	8.9%	-2.2%	-2.5%	-4.1%
CN(C)CCN(Cc1ccco1)C(=O)c1cc2c(s1)-c1ccccc1OC2	/	16.4µM*	/	16.4µM*	/
Cc1ccc(NC(=O)c2ccc(C(C)(C)C)cc2)cc1-n1cnnn1	-10.5	?	2.5%	29.1µM*	0.8%
CCOC(=O)C1=CNS(=O)(=O)NC1CCc1ccccc1 (stereo not given)	9.2	?	-0.7%	23.1µM*	-0.3%
COc1ccc(OCC(=O)NNC(=O)C(=O)N2CCCC2)cc1	6.2	-1.7%	1.0%	-2.6%	-5.8%
CCc1nc(SCC(=O)c2ccccc2)c2ccccc2n1	?	?	-0.8%	13µM*	-7.0%
CCc1nc2ccc(C(=O)Nc3cc(-c4ccccc4)ccc3OC)cn2c1N(C)CCCc1ccccc1	-7.6	?	?	?	?
O=C(c1cc(COc2ccc(F)cc2F)on1)N1CC2C[C@@H]3CC1C[C@H](C2)C3	-98.3*	6.51µM*	-4.0%	2.59µM*	-12.2%
COc1ccc(NC(=O)COC(=O)C2CCN(S(=O)(=O)c3ccccc3)CC2)cc1Cl	6.4	0.2%	8.2%	1.4%	1.4%
CCN1CCN(c2ccc(S(=O)(=O)N3CCOCC3)cc2NC(=O)c2sccc2C)CC1	-20.1	-6.6%	-7.6%	-3.3%	-0.2%
CC(NS(=O)(=O)c1ccc(Br)cc1)C(c1cccs1)N1CCOCC1 (stereo not given)	10.3	18.4µM*	-7.8%	?	11.7%
O=C(CSc1nc(-c2ccco2)cc(C(F)(F)F)n1)NCCCN1CCOCC1	-10.2	3.6%	0.3%	-3.4%	-3.7%
Cc1ccc(Cl)cc1N1CCN(C(=O)C2CCN(S(=O)(=O)c3cccc4nonc34)CC2)CC1	/	11.6µM*	/	7.31µM*	/
CCC1C(=O)NCCN1Cc1ccc2c(c1)CN(Cc1cc(OC)ccc1OC)CCO2 (stereo not given)	/	-6.3%[9.04 µM]	/	?	/
CC1=Nc2ccccc2N=C(NC(=O)c2ccccc2)C1c1ccc(Cl)cc1 (stereo not given)	-58.2*	?	-24.4%	20.6µM*	-12.1%
Cc1ccc(S(=O)(=O)N2CCN(CC(=O)Nc3ccc([N+](=O)[O-])cc3)CC2)cc1C	?	?	-6.1%	16.4µM*	-3.9%
COc1ccc(-n2c(=O)c3ccccc3n(Cc3ccccc3F)c2=O)cc1OC	-6.3	?	-1.5%	?	0.3%
COc1ccc(CNC(=O)COC(=O)CN2C(=O)NC3(CCCC3)C2=O)cc1	17.2	23.6%	10.5%	15.4%	12.5%
CC(=O)N1CCN(c2ccc(C(N)=O)cc2[N+](=O)[O-])CC1	45.7	-10.3%	-2.5%	-0.6%	-2.5%
Cc1cc(-c2ccc(S(=O)(=O)N(C)c3ccc(C)c(C)c3)s2)on1	23.7	3.26µM*	?	4.11µM*	?
N=C(N)c1ccc(/C=C/c2ccc(C(=N)N)cc2O)cc1	-3.2	13µM*!	2.1%	?	-0.1%
COc1ccccc1N=CC1=C(O)CC(c2ccccc2)CC1=O (stereo not given)	0.0	5.17µM*	?	9.2µM*	?
COCCCN1C(=O)C(CC(=O)NC(c2ccccc2)c2ccccc2)CC(C(=O)N(C(C)C)C(C)C)=C1C (stereo not given)	-10.7	?	14.3%	?	12.2%
COc1cccc(CNc2nc3cc(-c4ccccc4)sc3c(=O)n2C)c1	-22.5	?	?	?	-19.7%
CCOC(=O)C1=CN(Cc2cccc(F)c2)S(=O)(=O)N(CC)C1c1ccc(Br)cc1F (stereo not given)	0.5	?	1.0%	?	-9.4%
COc1ccc2c(c1)CC/C(=C\Nc1ccc3c(c1)OCO3)C2=O	-87.1*	14.6µM*	?	?	4.7%[9.24 µM]
CCOC(=O)C1=CCC(c2ccccc2Cl)N(S(=O)(=O)c2ccc(C)cc2)C1 (stereo not given)	34.0	14.6µM*	-27.8%	?	-26.1%
